This is a sample that favours compounds with a hit; in the whole collection about 2.3% have one here.
Bim-Mcl-1: inhibitors of Bim peptide binding to Mcl-1, primary screen, biochemical, bead-based flow cytometry, multiplex; Bim peptide-Mcl-1 binding; inhibition, % at 10 µM; 0.1% of 190,000 active; AID 1009, 2008; in the data active = inhibition above about 40%
Target sequence (Q07820 whole entry, looked up): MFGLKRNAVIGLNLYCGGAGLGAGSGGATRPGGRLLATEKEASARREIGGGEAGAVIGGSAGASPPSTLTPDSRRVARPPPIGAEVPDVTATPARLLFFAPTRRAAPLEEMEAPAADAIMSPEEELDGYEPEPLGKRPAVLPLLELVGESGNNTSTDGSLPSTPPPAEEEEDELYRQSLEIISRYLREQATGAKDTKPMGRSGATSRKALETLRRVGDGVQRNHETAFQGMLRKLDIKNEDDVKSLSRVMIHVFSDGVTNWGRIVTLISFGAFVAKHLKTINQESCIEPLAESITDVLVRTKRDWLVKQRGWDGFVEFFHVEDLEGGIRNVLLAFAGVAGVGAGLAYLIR
GLD-1 TGE inh: GLD-1/TGE RNA complex disruptors, primary screen, biochemical, fluorescence polarization; AID 2280, 2010; 0.44% of 320,000 active; purified GLD-1 + fluorescein TGE RNA; inhibition, % at 5.96 µM;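 active = percent inhibition above a per-plate cutoff, the plate mean of test compounds plus 3 SD, cut at about 30% in these data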
Mcl1-Noxa inh: Mcl-1/Noxa binding inhibitors, primary screen, biochemical, TR-FRET, 1536-well; TR-FRET Mcl-1/Noxa peptide binding, 2 h; inhibition, % at 21.7 µM; AID 1022, 2008; 1.5% of 220,000 active;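 active = compounds that cut the protein-peptide binding signal by more than 50% relative to plate controls in a single-dose test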;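 note: His-tagged Mcl-1 with rhodamine Noxa BH3 peptide and terbium anti-His antibody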
BCLXL inh: inhibitors of human Bcl-xL, primary screen, biochemical, fluorescence polarization, HTS; Bcl-2-like protein 1 (Homo sapiens), Q07817; GST-Bcl-xL / FITC-Bim BH3 peptide fluorescence polarization; inhibition, % at 10.9 µM; 0.7% of 320,000 active; AID 2129, 2009;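 active = inhibition above the mean of all tested compounds plus 3 SD, cutoff set per campaign, cut at about 30% in these data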;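 note: inhibitors lower millipolarization by displacing the labeled peptide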
Target sequence (Q07817 whole entry, looked up): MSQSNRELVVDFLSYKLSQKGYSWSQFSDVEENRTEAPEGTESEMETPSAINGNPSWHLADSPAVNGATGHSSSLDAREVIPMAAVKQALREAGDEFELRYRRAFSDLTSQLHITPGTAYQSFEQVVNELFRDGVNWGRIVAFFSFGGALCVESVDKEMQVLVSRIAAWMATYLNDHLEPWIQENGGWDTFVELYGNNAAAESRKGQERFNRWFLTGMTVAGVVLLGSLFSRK
MCL1 BIM primary: inhibitors of MCL1 binding to BIM-BH3, primary screen, biochemical, fluorescence polarization | inhibition, % at 10.9 µM | Induced myeloid leukemia cell differentiation protein Mcl-1 (Homo sapiens), Q07820 | GST-MCL1 / FITC-Bim-BH3 fluorescence polarization | 0.68% of 320,000 active;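 active = inhibition above the mean inhibition of all tested compounds plus 3 SD, set per campaign, cut at about 40% in these data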;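 note: higher means more loss of mP so more displacement of Bim peptide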
Mcl1 Bid PPI: Mcl-1/Bid binding inhibitors, primary screen, biochemical, TR-FRET, 1536-well; TR-FRET Mcl-1/Bid-Dy647 peptide binding; 0.97% of 220,000 active; Induced myeloid leukemia cell differentiation protein Mcl-1 (Homo sapiens), Q07820; AID 1021, 2008; inhibition, % at 21.7 µM;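 active = compounds that cut the binding signal by more than half at the single screening dose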;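 note: His-tagged Mcl-1 with europium anti-His antibody binding Bid BH3 peptide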
Hits are given with their value; - = inactive; . = not tested or not shown.

SMILES	Bim-Mcl-1	GLD-1 TGE inh	Mcl1-Noxa inh	BCLXL inh	MCL1 BIM primary	Mcl1 Bid PPI
CCC(C)NC(=O)CSc1nc2cc3c(cc2c(=O)n1Cc1ccco1)OCO3 (stereo unspecified)	-	.	-	.	.	54
Cc1ccccc1CN1CCN(S(=O)(=O)c2ccc(F)cc2)CC1	-	-	-	-	-	60
FC(F)Sc1ccc(NC(=S)NCC2CCCCC2)cc1	-	-	-	-	-	-
O=C(/C=C/c1ccc(Br)cc1)NC(=S)Nc1ccc(S(=O)(=O)Nc2nccs2)cc1	-	-	52	-	-	58
COc1ccc(C)cc1-n1nnnc1SC/C(O)=C(\C#N)c1nc2ccccc2[nH]1	-	-	-	-	-	-
COc1cc(OC)cc(C(=O)N(CCCN2C(=O)c3cccc4cccc(c34)C2=O)c2cccc(OC)c2)c1	-	-	-	-	-	83.7
COc1ccc(N(CC(=O)Nc2c(C)n(C)n(-c3ccccc3)c2=O)S(=O)(=O)c2ccc(C)cc2)cc1OC	.	-	.	-	-	.
CCCCN1C(=O)N(C)C2NC(=O)NC21 (stereo unspecified)	-	-	-	-	-	-
C#CCOCCOCCOCCNc1nc(N2CCN(C(=O)[C@H](Cc3ccc(O)cc3)n3cc([C@@H](N)C(C)CC)nn3)CC2)nc(N2CCN(C(=O)[C@H](Cc3cc4ccccc4[nH]3)n3cc([C@@H](N)C(C)CC)nn3)CC2)n1 (stereo partly specified)	-	-	-	-	-	69
COc1ccc(NC(=O)/C(C#N)=C\c2ccc(Br)o2)cc1	.	-	-	-	-	-
COC(=O)[C@@]1(Cc2ccc(F)cc2)[C@H]2c3cc(C(=O)N4CCCC4)n(CCc4ccc(O)c(O)c4)c3C[C@H]2CN1C(=O)c1ccccc1	-	-	65	-	-	-
Cc1cnc(C(=O)Nc2cccc3ncccc23)cn1	.	-	.	-	-	.
Cc1cc(C(=O)O)ccc1-c1ccc(/C=C2\NC(=O)N(Cc3ccccc3Cl)C2=O)o1	-	-	60.6	-	-	-
COc1ccc(-c2cc(-c3ccco3)[nH]c(=O)c2C#N)cc1OC	.	-	-	46	46	-
Cc1cccc(NC(=O)CN2C(=O)N/C(=C/c3cc(C)n(-c4ccncc4)c3C)C2=O)c1	-	-	-	-	-	81
Cc1cc(C(=O)N2CC(C)CC(C)C2)n(-c2ccccc2)n1 (stereo unspecified)	-	-	-	-	-	-
O=C(O)c1cccc2c1C(=O)c1ccccc1C2=O	-	-	-	-	-	-
CCOC(=O)c1ccc(CNC(=O)Cn2nnc(-c3ccccc3)n2)o1	-	-	-	-	-	-
C#CCOCCOCCOCCNc1nc(N2CCN(C(=O)[C@H](Cc3cc4ccccc4[nH]3)n3cc(C(N)CC(C)C)nn3)CC2)nc(N2CCN(C(=O)[C@H](CCC(=O)O)n3cc(C(N)[C@H](C)CC)nn3)CC2)n1 (stereo partly specified)	-	-	-	-	-	62.9
COc1ccc(S(=O)(=O)N(C)CC(=O)NCc2ccco2)cc1Cl	.	-	.	-	-	.
O=C(Nc1nnc(-c2ccco2)s1)C1CC1	-	-	-	-	-	77
COc1ccc(C(=O)/C=C/c2ccc(N3CCCCC3)c([N+](=O)[O-])c2)c(OC)c1	-	-	-	-	-	-
O=C1NC2=C(C(=O)CCC2)C(c2ccccc2[N+](=O)[O-])N1 (stereo unspecified)	.	-	.	50.9	51.3	.
COc1ccc2sc(SCCCS(=O)(=O)O)[n+](CCCS(=O)(=O)[O-])c2c1	-	-	-	-	-	-
CCC(=O)Nc1ccc(/C(C)=N\NC(=O)c2ccc(C)s2)cc1	-	-	-	-	-	-
SMILES	Bim-Mcl-1	GLD-1 TGE inh	Mcl1-Noxa inh	BCLXL inh	MCL1 BIM primary	Mcl1 Bid PPI
O=C(CCCN1C(=O)S/C(=C/C=C/c2ccccc2)C1=O)Nc1ccc(C(=O)O)cc1	.	-	.	-	-	.
Cc1cc(C)cc(N(C(C)C(=O)N2CCCCC2)S(C)(=O)=O)c1 (stereo unspecified)	-	-	-	-	-	-
CCOc1ccc(-c2nnc(-c3ccccc3)n2-c2ccccc2)cc1	-	-	-	-	-	61
CSc1ccc(NC(=O)NCCCN2CCN(c3ccccc3F)CC2)cc1	-	-	58.3	-	-	-
Cn1c(=O)c2c(nc(N3CCN(C(=O)c4ccco4)CC3)n2CCSc2ncccn2)n(C)c1=O	-	-	-	-	-	-
O=C(CCNC(=O)c1ccccc1Cl)NCC1CCCO1 (stereo unspecified)	.	-	.	-	-	.
CCOC(=O)N1CCC(N2CCN(S(=O)(=O)c3ccc(Cl)cc3)CC2)CC1	-	-	-	-	-	55
Cc1c(Cl)cccc1Nc1nc(N)nc(CSc2nc3ccccc3s2)n1	-	-	-	-	-	-
COC(=O)c1ccc2c(=O)n(CC3CCCO3)c(SCC(=O)Nc3ccc(OC)cc3OC)nc2c1 (stereo unspecified)	.	-	-	-	-	57
Cc1cc(C(=O)N2CCOCC2)n(-c2ccccc2)n1	-	-	-	-	-	51
COc1cc(-c2nc(-c3ccc4c(c3)-c3ccccc3S4(=O)=O)c(-c3ccccc3)[nH]2)cc(OC)c1O	-	-	58	-	-	-
C#CCOCCOCCOCCNc1nc(N2CCN(C(=O)[C@H](Cc3cc4ccccc4[nH]3)n3cc([C@@H](N)C(C)CC)nn3)CC2)nc(N2CCN(C(=O)[C@H](CCCCN)n3cc([C@@H](N)CC(C)C)nn3)CC2)n1 (stereo partly specified)	-	-	-	-	-	77.9
O=C(c1ccccc1)N1CCN(C(=O)c2ccc([N+](=O)[O-])cc2)CC1	-	-	54.2	-	-	-
O=C(N=Nc1c(O)n(Cc2ccccc2)c2ccccc12)c1cc2ccccc2cc1O	-	-	85.1	-	-	56.1
Cc1cc(NC(=O)CN2CCN(C)CC2)no1	-	-	-	-	-	-
Cc1ccc(-c2csc(NC(=O)c3ccc(C)o3)n2)cc1	-	-	-	-	-	-
O=C(NCCC1CCCCN1S(=O)(=O)c1ccccc1)C(=O)NCCN1CCOCC1 (stereo unspecified)	.	-	.	-	-	.
O=C(CC1Nc2cccc3cccc(c23)NC1=O)Nc1ccccc1 (stereo unspecified)	-	-	54	-	-	-
Cc1ccc(C(=O)NCC(c2ccc(F)cc2)N2CCOCC2)cc1 (stereo unspecified)	.	-	-	-	-	-
Cc1ccccc1OCCNC(=O)CNC(=O)c1ccccc1O	-	-	.	-	-	82
O=c1c(C(c2c(O)nc3n(c2=O)CCS3)c2cccc3ccccc23)c(O)nc2n1CCS2	-	-	53	-	-	-
COc1ccc(-c2nnn(CC(=O)N(CCCO)C(C(=O)NC3CCCC3)c3ccncc3)n2)cc1 (stereo unspecified)	-	-	-	-	-	87
CCOC(=O)N1CCN(CC(=O)c2ccc(O)cc2O)CC1	.	41	.	-	-	.
O=C(O)c1cccc(NC2=C(Cl)C(=O)c3ccccc3C2=O)c1	-	.	87	.	.	-
COc1ccc2c(c1)SCCC2=O	-	-	-	-	-	-
COc1cc(C2Nc3cc(C)c(C)cc3NC3=C2C(=O)CC(C)(C)C3)ccc1OC(C)=O (stereo unspecified)	.	-	.	-	-	.
CC(C)Oc1ccc(C2CCC(=O)NC2=O)cc1 (stereo unspecified)	-	-	-	-	-	-
C#CCOCCOCCOCCNc1nc(N2CCN(C(=O)[C@H]([C@@H](C)CC)n3cc([C@@H](N)Cc4ccc(O)cc4)nn3)CC2)nc(N2CCN(C(=O)[C@H](Cc3cc4ccccc4[nH]3)n3cc([C@@H](N)C(C)CC)nn3)CC2)n1 (stereo partly specified)	-	-	-	-	-	-
CCCC(=O)Nc1nnc(Cc2ccccc2)s1	-	-	-	-	-	-
